An excerpt weighted towards active compounds, which were near 1.1% of everything screened.
Lamin A splicing – changes lamin A minigene splicing in HeLa cells | HeLa LMNA splicing GFP/RFP minigene ratio, 48 h | Potency, µM (top dose mostly 46.1 µM), inactives show top-dose ratio change, negative = inhibition, usual class: inhibitors | 200,000 compounds, 0.01% hits | AID 1487; active = well fitted inhibition curve with a large enough effect in the signal ratio, with a control signal flat, not every such curve was filed as active; inconclusive = small, poorly fitted or top-dose-only effect, or effect the other way, or a change in a side signal; the % refers to the signal ratio; note: potency is the fitted concentration of half-maximal effect; % is set by controls: 0 for no effect and ±100 for the full control effect
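Read-out is the ratio of GFP to DsRed2 object intensity, acquired by 488 nm laser-scanning cytometry on HeLa lamin A-EGFP minigene reporter cells. Compound incubation 48 hrs at 37 °C in Opti-MEM with 2% FBS; DMSO 0.5% final.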
NPSR antag – antagonists of human neuropeptide S receptor cAMP signaling; Potency, µM (highest dose often 38.3 µM), for inactives: top-dose activity change, negative = inhibition, usual class: inhibitors; 220,000 compounds, 1% hits; Q6W5P4; AID 1461; CHO-NPSR cells, cAMP TR-FRET, antagonist mode; note: potency is the fitted concentration of half-maximal effect; % is set by controls: 0 for no effect and ±100 for the full control effect; nearly all actives have a fitted effect of over 50% in size
Target sequence (Q6W5P4 whole entry, looked up): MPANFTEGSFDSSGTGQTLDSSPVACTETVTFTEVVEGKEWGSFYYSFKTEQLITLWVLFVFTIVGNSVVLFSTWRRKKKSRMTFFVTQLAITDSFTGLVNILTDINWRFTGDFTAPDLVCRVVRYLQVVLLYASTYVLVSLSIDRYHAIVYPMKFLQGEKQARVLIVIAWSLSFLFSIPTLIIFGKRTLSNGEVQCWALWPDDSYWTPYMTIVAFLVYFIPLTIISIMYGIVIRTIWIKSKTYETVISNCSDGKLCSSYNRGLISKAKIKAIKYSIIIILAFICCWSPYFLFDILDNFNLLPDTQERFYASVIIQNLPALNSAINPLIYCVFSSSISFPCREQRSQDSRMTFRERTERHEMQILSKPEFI
HttQ103 aggreg – mutant huntingtin aggregation inhibition | PC12 HttQ103-GFP aggregates, Acumen cytometry, 40 h | Potency, µM (doses to about 46.1 µM), for inactives: at the highest dose activity change, negative = inhibition, actives largely listed as inhibitors | 220,000 compounds, 1.1% hits; note: potency is the fitted concentration of half-maximal effect; % is set by controls: 0 for no effect and ±100 for the full control effect; nearly all actives have a fitted effect of over 60% in size
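Ecdysone-promoter PC12 model expressing HTT exon 1 Q103 fused to GFP, induced by tebufenozide at 100 nM final. Compounds titrated; aggregates sized 1–25 µm scored on a 488 nm laser cytometer.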
MBNL1 CUG block – MBNL1-poly(CUG) RNA binding inhibition. Q9NR56. TR-FRET MBNL1-His/biotin-(CUG)12 binding, 665/545 ratio. Potency, µM (top dose mostly 57.5 µM), for inactives: at the highest dose activity change, negative = inhibition, actives largely listed as inhibitors. 280,000 compounds, 0.036% hits. AID 2675; active = well fitted inhibition curve with a large enough effect in the signal ratio, with a control signal flat, not every such curve was filed as active; inconclusive = small, poorly fitted or top-dose-only effect, or effect the other way, or a change in a side signal; inactive = no such curve, though single readings can be large or run the other way; the % refers to the signal ratio; note: potency is the fitted concentration of half-maximal effect; % is set by controls: 0 for no effect and ±100 for the full control effect
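Compounds (final 92 nM to 58 uM) are added to His-tagged MBNL1 and biotin-(CUG)12, then terbium anti-His antibody and streptavidin-XL665 (5 nM final). After 60 min at room temperature, the 665/545 nm ratio is read.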
CBFb-RUNX1 inh – blocks binding between human CBF-beta and RUNX1; AlphaScreen CBFb-His/RUNX1-biotin binding, biochemical; Potency, µM (series often up to 59.8 µM), for inactives: top-dose activity, negative = inhibition, actives largely listed as inhibitors; 230,000 tested, under 10 active; Q01196+Q13951; AID 1477; note: % of control where 0% means no effect
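Compounds were screened at multiple concentrations against a preformed CBF-beta(His)/RUNX1(biotin) complex (30 nM of each) for 15 min at room temperature, followed by 90 min with nickel and streptavidin beads and AlphaScreen reading.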
HTT ATP protect – protects HTT-Q103 PC12 cells, measured by ATP; PC12 HTT-Q103 induced, cytoprotection, ATP luminescence, 40 h; Potency, µM (top dose mostly 56.4 µM), without a hit: cytoprotection (ATP increase), actives largely listed as activators; 230,000 compounds, 0.14% hits; note: potency is the fitted concentration of half-maximal effect; % of control where 0% means no effect; nearly all actives have a fitted effect of over 45% in size
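Huntington model: PC12 line, ecdysone-inducible HTTQ103 exon1–GFP, tebufenozide 100 nM. Test articles in a dose series. Endpoint luminescence from cellular ATP.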
* hit, by the source's call; ? = inconclusive; nt = not tested or not shown; [ ] = dose if it differs, or a comment. Unless noted, calls come from the whole dose curve; as a rule, active = well fitted curve in the direction sought with a large enough effect; inconclusive = small, poorly fitted or top-dose-only effect, or another doubt; inactive = no such curve, though single readings can be large; an effect the other way counts as inactive or inconclusive.

SMILES	Lamin A splicing	NPSR antag	HttQ103 aggreg	MBNL1 CUG block	CBFb-RUNX1 inh	HTT ATP protect
Cc1cc(=O)oc2cc(O)cc(O)c12	nt	nt	nt	nt	?	-1.6%
CCOC(=O)OCC1OC(c2ccccc2)C=CC1Oc1ccc2oc(=O)cc(C)c2c1 (configuration not stated)	nt	nt	nt	nt	11.5%[13.1 µM]	14.6%[10 µM]
CCCCOc1ccccc1NC(=O)c1scc2c1OCCO2	26.5%[9.22 µM]	-57.8%	12.6µM*	-1.8%	6.5%	-49.0%
CCCCNC(=O)Cn1c(=O)cc(C)c2c(C)nn(-c3cccc(Cl)c3C)c21	4.6%[46 µM]	nt	nt	nt	nt	nt
Cc1nn(-c2ccccc2)c(Cl)c1C(=O)OC(C)C(=O)NC(=O)NC1CCCCC1 (configuration not stated)	?	-14.9%[46.1 µM]	11.2µM*	2.4%	1.8%	-55.9%
Cc1cc(C)c(S(=O)(=O)NCc2ccncc2)c(C)c1	?	0.1%[46.1 µM]	6.31µM*	-3.9%	3.5%	35.0%
c1ccc2c(c1)OCC(c1csc3ncnc(N4CCCC4)c13)O2 (configuration not stated)	?	?	17.8µM*	-1.1%	1.7%	-9.3%
O=C(Nc1ccccc1)Nc1ccc(Cl)c([N+](=O)[O-])c1	?	-31.0%	12.6µM*	?	4.3%	-9.3%[0.074 µM]
O=[N+]([O-])c1ccc2ncccc2c1CCc1c([N+](=O)[O-])ccc2ncccc12	nt	nt	nt	nt	nt	4.5%[10 µM]
O=C(COC(=O)/C=C/c1cccs1)Nc1nc(-c2ccccc2)cs1	-11.0%	-6.9%	11.3%	nt	6.5%	nt
CC1(C)Oc2cc3c(cc2O1)OC(C)(C)O3	nt	nt	nt	nt	0.4%[13.1 µM]	-2.6%[10 µM]
COc1ccc(Oc2nc3c(c(=O)n(C)c(=O)n3C)n2C)cc1	nt	nt	nt	1.3%	nt	nt
CC(C)(C)c1ccc([C@@H](O)CCCN2CCC(C(O)(c3ccccc3)c3ccccc3)CC2)cc1	?	nt	nt	nt	6.2%[21.7 µM]	?
COC(=O)[C@@]1(Cc2ccc(OC)cc2)[C@H]2c3cc(C(=O)N4CCCC4)n(Cc4ccc(Cl)c(C(F)(F)F)c4)c3C[C@H]2CN1C(=O)c1ccccc1	nt	nt	nt	nt	1.6%	10µM*
Oc1c(C(c2ccccn2)N2CCCCC2)cc(Cl)c2cccnc12 (configuration not stated)	nt	-56.5%	25.1µM*	16.0%	nt	-140.7%
COc1ccc2cc3c(N)nn(C(=O)c4ccc(Cl)c([N+](=O)[O-])c4)c3nc2c1	4.2%	-13.5%	2.82µM*	-2.7%	?	18.8%[10 µM]
CCOC(=O)C1=C(c2ccccc2)O/C(=C(\C(=O)OC)C(F)(F)F)S1	5.6%	-16.7%[46.1 µM]	-14.5%	4.1%	3.2%	3.4%
COc1ccc(/C=C/C(=O)c2ccc(Cl)s2)cc1O	?	?	-9.6%	?	-6.2%	-31.4%
COc1ccccc1C(=O)NCC(=O)OC(C)C(=O)NC(=O)NC1CCCCC1 (configuration not stated)	10.5%	-1.3%[46.1 µM]	9.2%	-4.4%	9.9%	5.9%
O.O.[Mn].[Mn].[Mn].[OH-].[OH-]	nt	nt	nt	nt	12.4%	nt
O=c1oc2cc(N=Cc3ccc4c(c3)OCO4)ccc2c2ccccc12	nt	nt	nt	nt	nt	-4.4%[10 µM]
O=c1c2cc(Br)ccc2nc(-c2ccc(Cl)cc2)n1O	nt	nt	nt	-7.3%	nt	nt
CC(Oc1ccc(Br)cc1)c1nc2c3ccccc3nc(=S)n2[nH]1 (configuration not stated)	nt	-39.5%	8.91µM*	-5.3%	-2.3%	-70.3%
Cc1cccc(-n2c(SCC(=O)N3CC(=O)Nc4ccccc43)nc3ccccc3c2=O)c1	nt	-17.5%	19.2%	-1.7%	-3.5%	2.7%
O=C1c2ccccc2C(=O)C12OC2c1ccc(Cl)cc1 (configuration not stated)	?	?	31.6µM*	nt	9.2%	0.3%[10 µM]
COC(=O)C1=C(N)Oc2cc(C)n(C)c(=O)c2C1c1ccc(Cl)cc1 (configuration not stated)	?	7.1%[46.1 µM]	11.2µM*	-3.7%	3.2%	23.0%[0.074 µM]

Assay outcomes as filed in PubChem.
